Consider 32 molecules from PubChem BioAssay (NCI).

Common to all, as to test: NCI-60 one-dose screen, 48 h (100 = growth as untreated, 0 = no growth, -100 = all killed)
Common to all, as to conditions: 10 µM unless noted

Assay [1] relates to T-47D breast.
The subject of assay [2] is BT-549 breast.
The subject of assay [3] is MDA-MB-435 melanoma.
The subject of assay [4] is SW-620 colon.
The subject of assay [5] is MCF7 breast.
Assay [6] relates to HCT-116 colon.
In assay [7] the test system is HCC-2998 colon.
The subject of assay [8] is KM12 colon.

About 83,000 compounds went through this panel and 20% of them were active in at least one assay; those are over-represented in the sample as a whole.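 Each cell line was grown in a 96-well plate and treated with one concentration of compound for 48 hours. Values below 10 were considered active.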 Values without a mark were called inactive. Active and inactive are the calls of the source.

Consider `CC1=C([Se]CC(OC(=O)CC[Se]c2ccccc2)C(=O)NC(C)(C)C)C(=O)c2ccccc2C1=O` (stereo unspecified), for which the growth in assay [1] is -54.5% (active); in assay [2], -89% (active); in assay [3] it was -61.7% (active); in assay [4], -76.9% (active); in assay [5], -54.7% (active); in assay [6] it was -61.9% (active). For the same molecule, the growth is -87.2% (active) in assay [7] and -92.3% (active) in assay [8].
`Cc1cc(S(=O)(=O)/N=C(\N)n2nc(C)c(C)c2C)c(SCc2ccccc2)cc1Cl`: the growth in assay [1] was 53%; in assay [2], 112%; in assay [3] it was 27%; in assay [4] it was 75.4%; in assay [5], 70.8%; in assay [6] it was 62%. The growth in assay [7] is 56.9%; in assay [8] it was 81.7%.
In the case of `O=C1NC(=C(Cl)Cl)/C(=N\S(=O)(=O)NCc2ccccc2)N1`, the growth in assay [1] was 52%; in assay [2], 97.8%; in assay [3], 95.8%; in assay [4], 111%; in assay [5] it was 74.4%; in assay [6], 94.2%. Besides, the growth in assay [7] was 127%; in assay [8], 62.9%.
Take `CNC(=O)c1[nH]cc(-c2ccc(OC)cc2)c1-c1cc(OC)c2c(c1OC)OCO2`: the growth is 92.3% in assay [1]; 97.4% in assay [2]; 99.6% in assay [3]; 103% in assay [4]; 97.5% in assay [5]; 95.6% in assay [6]. Besides, the growth is 101% in assay [7] and 104% in assay [8].
Take `Cn1cc(-c2ccc3nc(-c4ccc(CC(=O)ONc5cc(C(C)(C)C)on5)cc4)cnc3c2)cn1`: the growth is 24.2% in assay [1]; 29.6% in assay [2]; 34.4% in assay [3]; 40.6% in assay [4]; 53.1% in assay [5]; 16.7% in assay [6]. Further, the growth in assay [7] was 41.8%; in assay [8] it was 11%.
As for `N=C(N)c1ccc(-c2ccc(-c3ccc(Cl)cc3Cl)s2)cc1`, the growth is 47.2% in assay [1]; 100% in assay [2]; -2.28% (active) in assay [3]; -52.1% (active) in assay [4]; -65.4% (active) in assay [5]; -60.1% (active) in assay [6]. Also, the values for the growth in assay [7] and in assay [8] were -65.9% (active) and -87.3% (active), respectively.
As to `O=S(=O)(NCCNc1nccc(-c2c(-c3ccc(F)c(O)c3)nc3occn23)n1)c1ccc(Cl)cc1`, the growth in assay [1] is 92.3%; in assay [2] it was 107%; in assay [3], 38.6%; in assay [4], 112%; in assay [5] it was 71.6%; in assay [6] it was 60.9%. The results for the growth in assay [7] and in assay [8] were 102% and 84%, respectively.
Regarding `NC(=O)c1cc(I)ccc1NC(=O)/C=C/c1ccccc1`, the growth is 122% in assay [1]; 61.5% in assay [2]; -30.5% (active) in assay [3]; 9.63% (active) in assay [4]; 2.18% (active) in assay [5]; 8.52% (active) in assay [6]. Also, the growth was -62.3% (active) in assay [7] and 8.98% (active) in assay [8].
For `O=C1c2c(c3c4ccccc4[nH]c3c3ccc4ccccc4c23)C(=O)N1CCN1CCOCC1`, the growth in assay [1] is 18.6%; in assay [2], 69.8%; in assay [3] it was 58.6%; in assay [4] it was 36.1%; in assay [5], 16.4%; in assay [6], 23.4%. Further, the growth in assay [7] was 80%; in assay [8], 36.4%.
On to `COc1ccc(C2=Nc3c(N)nc(N)nc3NC(c3cccc(Nc4ccnc5cc(C(F)(F)F)ccc45)c3)C2)cc1` (stereo unspecified), for which the growth in assay [1] is 93%; in assay [2], 107%; in assay [3] it was 10.1%; in assay [4] it was 50.4%; in assay [5] it was 37.7%; in assay [6] it was 37.9%. Moreover, the figures for the growth in assay [7] and in assay [8] were 72.2% and 40.4%, respectively.
For `COc1ccc(-c2nc3cc(C(=O)NCc4ccccc4)ccc3n2C2CCCCC2)cc1`, the growth is 68.2% in assay [1]; 80.9% in assay [2]; 81.7% in assay [3]; 94.9% in assay [4]; 76.6% in assay [5]; 82.9% in assay [6]. In addition, the values for the growth in assay [7] and in assay [8] were 79.3% and 57.4%, respectively.
In the case of `Cc1cc(C(=O)Nc2ncc(Cc3cccc(C(F)(F)F)c3)s2)c2ccccc2n1`, the growth in assay [1] is 12.1%; in assay [2] it was 34.7%; in assay [3], -27.3% (active); in assay [4] it was 17.3%; in assay [5], 10.2%; in assay [6], 18%. The growth in assay [7] is 25.6%; in assay [8], 15.5%.
`O=S(=O)(NCCCNc1nccc(-c2c(-c3ccc(F)c(O)c3)nc3occn23)n1)c1ccc(Cl)cc1`: the growth was 69.1% in assay [1]; 79.4% in assay [2]; 27.6% in assay [3]; 97.8% in assay [4]; 55.9% in assay [5]; 32.8% in assay [6]. For the same molecule, the growth was 85.7% in assay [7] and 70.2% in assay [8].
With `COc1ccc(/C=N/C2=C(C#N)C(c3ccccc3)c3ccc4ccccc4c3O2)cc1` (stereo unspecified), the growth was 46.7% in assay [1]; 12.9% in assay [2]; -56.3% (active) in assay [3]; 24.3% in assay [4]; 12.2% in assay [5]; 10.3% in assay [6]. Also, the growth was -6.81% (active) in assay [7] and 17.5% in assay [8].
With `CCCCNC(=O)Oc1ccc(/C(=C(/C)Cc2ccc(OC)cc2)c2ccc(OCCN(CC)CC)cc2)cc1`, the growth was 42.1% in assay [1]; 87.1% in assay [2]; 66.8% in assay [3]; 93.3% in assay [4]; 28.5% in assay [5]; 42.7% in assay [6]. Besides, the figures for the growth in assay [7] and in assay [8] were 85.6% and 85.1%, respectively.
Turning to `N#Cc1ccc2c(c1)C(=O)c1c-2n(CCCN)c(=O)c2cc([N+](=O)[O-])ccc12`, the growth in assay [1] is -78.6% (active); in assay [2], -100% (active); in assay [3] it was -86.3% (active); in assay [4] it was -100% (active); in assay [5], -74.8% (active); in assay [6] it was -100% (active). Moreover, the growth in assay [7] was -100% (active); in assay [8], -98% (active).
For the molecule `CN(C)c1ccc(C(=O)OCCCCCCl)cc1`, the growth is 82% in assay [1]; 94.1% in assay [2]; 96.6% in assay [3]; 99.9% in assay [4]; 95.1% in assay [5]; 96.7% in assay [6]. The figures for the growth in assay [7] and in assay [8] were 98.4% and 97%, respectively.
With `CC1CCN(CCOc2ccc(CNc3ccc4nc(CCC5CCCCC5)[nH]c4c3)cc2)CC1`, the growth is -32.8% (active) in assay [1]; 68.4% in assay [2]; -43.4% (active) in assay [3]; 13.9% in assay [4]; 5.38% (active) in assay [5]; 13.7% in assay [6]. Also, the growth in assay [7] was -50.5% (active); in assay [8], 44%.
On to `O=C(O)c1ccc(-n2cc(/C=N/Nc3ccccc3)c(-c3ccc(F)cc3F)n2)cc1`, for which the growth is 35.4% in assay [1]; 95.2% in assay [2]; 45.9% in assay [3]; 30.1% in assay [4]; 41.6% in assay [5]; 37.7% in assay [6]. Also, the growth in assay [7] is 81.1%; in assay [8] it was 29.3%.
`CSc1nc(N)c(NS(=O)(=O)c2ccc(C(C)=O)cc2)c(=O)[nH]1`: the growth in assay [1] was 102%; in assay [2] it was 98.4%; in assay [3], 102%; in assay [4], 102%; in assay [5], 85.9%; in assay [6], 92.7%. Moreover, the growth is 112% in assay [7] and 103% in assay [8].
In the case of `COc1ccc(C(C)=O)cc1S(=O)(=O)Nc1c(N)nc(SC)[nH]c1=O`, the growth in assay [1] is 116%; in assay [2], 117%; in assay [3], 97.7%; in assay [4], 101%; in assay [5] it was 92.9%; in assay [6], 100%. The growth in assay [7] was 99%; in assay [8], 96.7%.
As to `N#CC1=C(N)Oc2c(ccc3ccccc23)C1c1ccccc1` (stereo unspecified), the growth in assay [1] was 63.5%; in assay [2] it was -16.5% (active); in assay [3], -38.9% (active); in assay [4], 28.2%; in assay [5] it was 11.1%; in assay [6], 3.37% (active). In addition, the growth in assay [7] was -4.65% (active); in assay [8], 14.7%.
In the case of `CCOC(=O)c1c(NC(=O)c2cccc(C(F)(F)F)c2)sc2c(CN(C)C)c(O)ccc12`, the growth is 70.3% in assay [1]; 96.3% in assay [2]; -22.6% (active) in assay [3]; -6.39% (active) in assay [4]; 26.3% in assay [5]; 33.7% in assay [6]. Besides, the growth in assay [7] is -64.2% (active); in assay [8], 79.4%.
With `COc1cc2c(c(OC)c1OC)CCC(c1cccc(C(=O)Nc3cccc(Cl)c3)c1)O2` (stereo unspecified), the growth in assay [1] was 36.7%; in assay [2], 67.5%; in assay [3], 82.1%; in assay [4], 99.2%; in assay [5], 73%; in assay [6] it was 74.2%. Besides, the growth in assay [7] was 91%; in assay [8], 96.3%.
On to `Cn1cc(-c2csc(-c3c[nH]c4ccccc34)n2)c2cnccc21`, for which the growth in assay [1] is -3.84% (active); in assay [2], 78.7%; in assay [3], -72.5% (active); in assay [4], -48% (active); in assay [5] it was 16.7%; in assay [6], -59.7% (active). Also, the results for the growth in assay [7] and in assay [8] were 87% and 22.8%, respectively.
Turning to `COc1cc(OC)c(/C=C/C(=O)c2c(OC)cccc2OC)c(OC)c1`, the growth in assay [1] was 30.1%; in assay [2] it was 7.43% (active); in assay [3], -22% (active); in assay [4], 17.7%; in assay [5] it was 25.1%; in assay [6], 9.06% (active). Further, the results for the growth in assay [7] and in assay [8] were 0.761% (active) and 8.59% (active), respectively.
As for `Fc1cc2c(cc1Cl)N(c1ncnc3ccc(-c4ccc5n[nH]nc5c4)cc13)CC2`, the growth is 65.5% in assay [1]; 88.2% in assay [2]; 92.4% in assay [3]; 96.9% in assay [4]; 80.3% in assay [5]; 96.7% in assay [6]. For the same molecule, the growth was 92.1% in assay [7] and 97.7% in assay [8].
Turning to `OCCn1cc(-c2nc(-c3c[nH]c4ncccc34)cs2)c2ccccc21`, the growth is 37.3% in assay [1]; 76% in assay [2]; 52.1% in assay [3]; 91.5% in assay [4]; 32.9% in assay [5]; 85.2% in assay [6]. The growth in assay [7] was 52%; in assay [8], 48%.
On to `O=C(Nc1ccc(Oc2cccc(Cl)c2)c(Cl)c1)c1cccnc1`, for which the growth in assay [1] was 35.6%; in assay [2], 53.3%; in assay [3], -44.3% (active); in assay [4] it was 25.4%; in assay [5], 21.6%; in assay [6], 29.9%. Moreover, the growth in assay [7] was 58%; in assay [8], 28.1%.
`Cc1nc2sc(C(=O)Nc3cccc4ccccc34)c(N)c2cc1C(O)c1ccccc1` (stereo unspecified): the growth is 45.4% in assay [1]; 40.2% in assay [2]; 0.328% (active) in assay [3]; 20.2% in assay [4]; 12.4% in assay [5]; 8.89% (active) in assay [6]. Moreover, the results for the growth in assay [7] and in assay [8] were 5.55% (active) and 7.64% (active), respectively.
Regarding `N#Cc1c(-c2ccccc2)cc(-c2ccccc2)n(CCCC(=O)Nc2ccccc2N)c1=O`, the growth was 64.1% in assay [1]; 55.4% in assay [2]; -15.6% (active) in assay [3]; 35% in assay [4]; 36% in assay [5]; 45% in assay [6]. Besides, the growth in assay [7] is 85.7%; in assay [8], 42.3%.
As to `Cn1c(I)c(C#CCO[Si](C)(C)C(C)(C)C)c(=O)[nH]c1=O`, the growth in assay [1] was 61.9%; in assay [2] it was 97.1%; in assay [3], 97.4%; in assay [4], 11.4%; in assay [5], 88%; in assay [6], 94.6%. Further, the values for the growth in assay [7] and in assay [8] were 99.7% and 107%, respectively.
